This note sets out measurements from PubChem BioAssay AID2763 (National Center for Advancing Translational Sciences (NCATS), 2010).

Inconclusive results are not listed. Calls of active or inactive are those of the source. Calls follow the shape of the dose curve; as a rule, active = well fitted inhibition curve with a large enough effect; inconclusive = small, poorly fitted or top-dose-only effect, or effect the other way; inactive = no such curve, though single readings can be large or run the other way.
% is scaled to controls: 0 for no effect and ±100 for the full control effect; potency is read from the fitted curve at half-maximal effect.

A short description of this assay: Concentration response confirmation VP16 counterscreen for inhibitors of ROR gamma transcriptional activity. Also: nearly all actives have a fitted effect of over 70% in size. Particulars: Drosophila S2 Gal4-VP16 UAS-luciferase, luminescence, 20 h; series mostly up to 46.1 µM; activity change, negative = inhibition: at the top concentration. A digest of the protocol:
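Luciferase counterscreen: UAS-driven Photinus reporter in S2 cells expressing copper-inducible Gal4-VP16 fusion, 600 cells/well. Induced with copper sulfate (700 uM final) 1 hr after compound, incubated 20 hr at ambient temperature before luminescence detection.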
(A counterscreen serves to expose hits that act by an unwanted route or on another target.)
As for `O=C(CCCN1C(=O)/C(=C/c2ccccc2Cl)SC1=S)Nc1cccnc1`, the Potency is 14.1 µM (active).

`Cc1c(OC(C)C(=O)NCc2cccnc2)ccc2c3c(c(=O)oc12)CCCC3` (stereo unspecified): the “activity change, negative = inhibition” value was -9.89% (inactive).

For the compound `O=C(/C=C/c1c(F)cccc1Cl)N1CCc2ccccc2C1`, the “activity change, negative = inhibition” value was 7.93% (inactive).

For the compound `COc1ccc(OC)c(/C=C2\SC(=S)N(C(C(=O)O)c3ccccc3)C2=O)c1` (stereo unspecified), the “activity change, negative = inhibition” value was -2.55% (inactive).

As for `CNC(=O)NC(=O)CSc1nc2cc(C(=O)OC)ccc2c(=O)n1-c1ccccc1`, the Potency is 25 µM (active).

`COc1cc(C2c3cc4c(cc3C(OC3OC5COC(c6cccs6)OC5C(O)C3O)C3COC(=O)C23)OCO4)cc(OC)c1O` (stereo unspecified): the Potency was 25 µM (active).

For the compound `O=S(=O)(NCc1ccccn1)C(F)(F)F`, the Potency was 25 µM (active).

With `CC(C)(C)S(=O)(=O)c1cnc2c(-c3ccc(F)cc3)cnn2c1N`, the Potency is 12.5 µM (active).

As for `COc1ccc(OC)c(NC(=S)N(CCc2c(C)[nH]c3ccccc23)Cc2cccs2)c1`, the “activity change, negative = inhibition” value is 11.4% (inactive).

Consider `Cc1ccc(NC(=S)NCCN(C2CCCCC2)C2CCCC2)cc1C`, for which the Potency was 22.3 µM (active).

`Cc1cc(NC(=O)CN2CCOCC2)n(-c2nc3ccccc3s2)n1`: the Potency is 12.5 µM (active).

In the case of `CCOc1ccc(OCc2cccc(C(=O)O)c2)cc1`, the Potency was 8.88 µM (active).

On to `COc1cccc(CNS(=O)(=O)c2ccc3c(c2)CCN3C(=O)C2CC2)c1`, for which the “activity change, negative = inhibition” value is -7.99% (inactive).

For `CCN1C(=O)/C(=C/c2ccc(N3CCCC3)cc2)NC1=S`, the Potency is 9.96 µM (active).

In the case of `Cc1cccc(NC(=O)c2cc3ccccc3o2)c1`, the Potency was 25 µM (active).

With `CCN(CC)c1ccc(/C=N/n2c(-c3ccccc3Br)n[nH]c2=S)cc1`, the “activity change, negative = inhibition” value is 12.6% (inactive).
